Drawing on PubChem BioAssay AID485317 (Broad Institute, 2010), this text covers inhibition for 93 molecules.

The structures appear in SMILES notation. In all, about 290,000 compounds went through this assay and about 11,000 (3.8%) were called active. Shown is part of a subset that was picked to be rich in actives. A number with no mark means an inactive call.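 Rule for the calls: active = mean replicate inhibition above about 79%, with every replicate also reaching it (limit read from the data); inconclusive = only one of the two criteria met; inactive = mean below limit and not every replicate reaching it.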

The test deals with FAD-linked sulfhydryl oxidase ALR (Homo sapiens) (UniProt P55789). Description: inhibitors of human ALR sulfhydryl oxidase, primary screen, biochemical, H2O2 detection, HRP-luminol luminescence, single point (AID 485317). The note with it: purified ALR, DTT oxidation, active compounds read high, concentration not given here.
FAD-linked sulfhydryl oxidase ALR (Homo sapiens), sequence (P55789 whole entry, looked up): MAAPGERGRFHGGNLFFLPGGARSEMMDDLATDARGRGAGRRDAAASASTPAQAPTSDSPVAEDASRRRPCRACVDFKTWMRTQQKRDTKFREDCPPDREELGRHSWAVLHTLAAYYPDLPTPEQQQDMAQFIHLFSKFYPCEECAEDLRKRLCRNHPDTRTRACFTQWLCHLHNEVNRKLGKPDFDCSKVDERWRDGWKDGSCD
Broadly, the inhibition is the relative decrease from the control value, in per cent. For the molecule `O=C(Nc1cccc(S(=O)(=O)NC2=NCCC2)c1)c1ccc(F)cc1F`, the inhibition was -7.53%.
Then `O=C(c1ccc(Cl)cc1)c1cnc(Nc2ccccc2)s1`, with 24.8%; and `CC1CCCN(C(=O)CN2C(=O)c3ccccc3S2(=O)=O)C1` (stereo not drawn), with -1.06%; and `COc1ccccc1C(CNC(=O)c1cccc(NS(=O)(=O)c2ccc(Br)cc2)c1)N(C)C` (stereo not drawn), with -2.7%.
In the case of `O=C(Nc1nsc(-c2ccccc2)n1)c1ccncc1`, the inhibition is 1.28%.
Then `COc1ccc(C(=O)Nc2cccc(NC(=O)c3ccc(OC)cc3OC)n2)c(OC)c1`, with -5.93%; and `COc1cc2c(cc1/C=C1/NC(=O)N(c3ccccc3)C1=O)OCO2`, with -7.41%; and `O=C(COC(=O)c1ccc2c(c1)OCCO2)NCc1ccccc1Cl`, with 1.29%.
Then `CCN(CC)S(=O)(=O)c1ccc2[nH]c(=O)cc(C(=O)N(C)C3CCS(=O)(=O)C3)c2c1` (stereo not drawn), with -1.56%; and `CC(C)CC(CC(C)C)=NNC(=O)c1ccc(CSc2nncn2C)cc1`, with 98.2% (active).
Then `C=CCn1c(=S)[nH]c2scc(-c3ccco3)c2c1=O`, with 98.3% (active).
Take `CC1CCN(C2=NC(=O)/C(=C/c3ccc(O)cc3)S2)CC1`: the inhibition was 98.6% (active).
For `COc1cnn(-c2ccc([N+](=O)[O-])cc2)c(=O)c1Cl` the value was 4%.
For `CC(NC(=O)Nc1ccccc1)C(c1cccs1)N1CCN(c2ccccc2)CC1` (stereo not drawn), the inhibition was 1.95%.
With `O=C1N[C@@H](c2ccccc2)COC(=O)[C@H](Cc2ccc(F)cc2)C/C=C\C[C@@H]1CC(=O)N(CCO)Cc1ccccc1`, the inhibition is -1.44%.
As to `CCCCNC(=O)Cn1nc(C)c(S(=O)(=O)N2CCOCC2)c1C`, the inhibition was 3.23%.
For `COc1cc(/C=N/NC(=S)Nc2cccnc2)cc(OC)c1O` the value was 95% (active).
Then `Cc1onc(-c2ccccc2Cl)c1C(=O)N(Cc1ccc(N(C)C)cc1)C(C)C`, with 9.74%.
Then `COc1ccc(NC(=O)/C(Cl)=C(/Cl)S(=O)Cc2ccc(C)cc2)cn1` (stereo not drawn), with 99.1% (active).
Regarding `Cc1ccc(-c2cc(C(=O)N3CCc4ccccc4C3)no2)cc1`, the inhibition was -5.44%.
Then `CN(C)CCCNC(=O)c1ccc2[nH]c3ccccc3c2c1`, with -6.4%.
Then `Cc1sc2ncnc(N3CCC(C(=O)Nc4nc5ccc(Cl)cc5s4)CC3)c2c1C`, with -1.15%; and `CC(C)c1c(C(=O)N/N=C/c2ccc(-c3ccccc3)cc2)nnn1-c1nonc1N`, with -10.7%.
Then `C/C(CC(=O)Nc1cccc(C(F)(F)F)c1)=N\NC(=O)C(=O)NCC(C)C`, with -10.3%; and `CC(C)(C)c1ccc(Oc2ccc(N)cc2)cc1`, with 98.6% (active); and `CCN(CC)c1ccc(/C=N/Nc2nc(C)cc(=O)[nH]2)cc1`, with 99.1% (active).
Take `Cn1nnnc1SCC(=O)Nc1sccc1C(N)=O`: the inhibition is 23.5%.
For `Cc1nc2cc(NC(=O)Nc3cccc(F)c3)ccc2n1C` the value was -7.89%; for `COc1ccc(-c2n[nH]c(C)c2-c2ccc(OC)c(OC)c2)c(O)c1`, 25.6%.
With `C[C@H](CO)N1C[C@H](C)[C@H](CN(C)C(=O)Nc2ccc(C(F)(F)F)cc2)Oc2c(NC(=O)c3ccncc3)cccc2C1=O`, the inhibition was -1.8%.
For `COc1cc(/C=C/C(=O)OCC(=O)Nc2cccc(Oc3ccccc3)c2)ccc1O` the value was -5.43%.
Then `CCS(=O)(=O)N1Cc2ccccc2CC1C(=O)Nc1nc2ccc(F)cc2s1` (stereo not drawn), with 97.9% (active).
Then `O=C(N/N=C/c1cc(Br)c(O)c([N+](=O)[O-])c1)C(O)(c1ccccc1)c1ccccc1`, with 14%; and `O=C(CN1CCC(O)(c2ccccc2)CC1)Nc1ccc2c(c1)OCCO2`, with -15.8%.
On to `CCn1c(SCC(=O)Nc2ccc(S(=O)(=O)Nc3onc(C)c3C)cc2)nnc1-c1ccccc1`, for which the inhibition is 53.3%.
For `O=C(Nc1cccc(S(=O)(=O)N2CCCCC2)c1)c1cncc(Br)c1` the value was -4.78%; for `COc1ccccc1OCC(=O)OCc1cc(-c2ccco2)on1`, -3.11%.
Regarding `Cc1csc(NC(=O)CSc2ccc(-c3ccc(F)cc3)nn2)n1`, the inhibition was -12.2%.
Regarding `CCN1C(=O)c2cccc3c(S(=O)(=O)Nc4ccccc4O)ccc1c23`, the inhibition is -28.9%.
Turning to `CC1(C)CC(=O)C(CC(=O)N2CCC(Cc3ccccc3)CC2)C(=O)C1`, the inhibition was 2.75%.
Turning to `Cc1ccc(-c2nc(CSCC(=O)NC3CCN(Cc4ccccc4)CC3)c(C)o2)cc1`, the inhibition was 99.5% (active).
For `COc1cc(C(=O)NCc2ccncc2)cc(Br)c1OCc1ccccc1` the value was -6.06%; for `CC(C)(C)Oc1ccccc1Nc1nc(NCCO)nc(N2CCCC2)n1`, 6.57%.
In the case of `CCCCOc1ccc(CSC(=N)N)cc1[N+](=O)[O-]`, the inhibition was 99.9% (active).
Then `O=C(CN1C(=O)NC2(CCOc3ccccc32)C1=O)NCc1ccc(F)cc1` (stereo not drawn), with -3.27%.
As for `COc1cc(OC)cc(C(=O)N[C@H](C(=O)NNC(=O)c2ccc(Br)cc2)C(C)C)c1`, the inhibition is -9.81%.
With `C/C=C/c1ccc(OCC(=O)NNC(=O)CN(C)S(=O)(=O)c2ccc(C)cc2)c(OC)c1`, the inhibition was -17.6%.
Consider `CC1=C/C(=N\OS(=O)(=O)c2ccccc2)C=CC1=O`, for which the inhibition was 98.9% (active).
Take `C[C@@H]1NC(=O)[C@@]2(C)[C@@H](c3ccccc3)[C@H]3COc4ccccc4[C@@H]3N2C1=O`: the inhibition is 0.598%.
On to `CCCCN1C(=O)/C(=C2/C=CC=CN2C)SC1=S`, for which the inhibition is 99% (active).
For `CC1CC(C)(C)NC(=S)N1CCC(=O)N1CCN(Cc2ccccc2)CC1` (stereo not drawn) the value was -28.3%; for `CCN(CC)c1ccc2cc(C(N)=O)/c(=N\NC(=O)c3ccncc3)oc2c1`, 8.16%; for `O=C(COc1ccccc1)N1CCN=C1SCc1cccc(F)c1`, 15.7%.
Take `CCCC(=O)N1CCc2[nH]c3ccccc3c2C1`: the inhibition was -30.4%.
For `CC(C)NC(=O)Nc1cccc2c1O[C@H](CN(C)S(=O)(=O)c1cccs1)[C@@H](C)CN([C@H](C)CO)C2=O` the value was 0.238%; for `COc1c(O)cc2oc(-c3ccc(O)c(O)c3)cc(=O)c2c1O`, 99% (active).
Then `COc1cc(N2C(=O)CSC2=S)cc(OC)c1OC`, with 3.65%.
Then `COc1ccc(NS(=O)(=O)c2ccc(NC(C)=O)cc2)cc1OC`, with -18.8%; and `Cc1ccc(CNC(=O)COC(=O)C2CCC2)cc1`, with 2.97%.
For `COc1ccccc1-c1sc2ccccc2c1-c1ccc(Br)nc1`, the inhibition is -3.77%.
Then `CCOc1ncccc1C(=O)OCc1cn2cc(Cl)ccc2n1`, with -2.41%; and `COc1ccccc1C(=O)NCCC(=O)NC(C)CCc1ccccc1` (stereo not drawn), with -10.1%.
Consider `COc1cccc2sc3cc(NCC[C@@H]4CCCN4C)ccc3c(=O)c12`, for which the inhibition was -1.66%.
As to `CC(=O)CC(CC(=O)NC1CCCCC1)c1ccccc1` (stereo not drawn), the inhibition is -6.14%.
For `CC1=NN(c2ccc(Cl)c(C(=O)O)c2)C(=O)/C1=C/c1ccc(-c2ccccc2[N+](=O)[O-])o1` the value was 71.4%; for `O=C(NCc1ccccc1CN1CCCC1)c1cccc(S(=O)(=O)Nc2ccc(F)cc2)c1`, -1.54%; for `O=C(O)c1ccc(N/N=C/c2cn(-c3ccccc3)nc2-c2cccs2)cc1`, 98.9% (active).
For `CS(=O)(=O)c1ccc(C(=O)OCC(=O)NNC(=O)COc2ccc(Cl)cc2)cc1`, the inhibition is -1.94%.
For `NS(=O)(=O)c1ccc(NC(=O)COC(=O)C2(c3ccc(F)cc3)CCCC2)cc1` the value was -14.8%; for `CCN(CC)C(=O)C(=O)Nc1cccc(Br)c1`, 3.75%.
For `O=C(Nc1c2c(nc3ccccc13)CCCC2)c1ccccc1Br` the value was -5.44%; for `COc1ccc(S(=O)(=O)Nc2cc(C)on2)cc1NC(C)=O`, -7.72%; for `COc1ccc(N2CCN(C(=O)c3cccs3)CC2)cc1`, 93.9% (active).
Regarding `Cc1ccc(S(=O)(=O)NCC(=O)NNC(=O)c2ccc(Br)cc2)cc1C`, the inhibition is -2.29%.
As to `COc1ccc(CNC(=O)COC(=O)c2sccc2C)cc1OC`, the inhibition was 2.29%.
As for `O=C(CSC1=Nc2ccccc2C2=NC(c3ccccc3)C(=O)N12)NCC1CCCO1` (stereo not drawn), the inhibition is -17.3%.
With `NS(=O)(=O)c1cccc(NC(=O)COC(=O)c2cc([N+](=O)[O-])ccc2N2CCCC2)c1`, the inhibition was -0.799%.
For `CCN(CC)CCCNC(=O)c1ccc2c(=O)n(Cc3ccc4c(c3)OCO4)c(=S)[nH]c2c1` the value was 95% (active); for `Cc1cccc(NC(=S)N2CCC(c3nc4ccccc4s3)CC2)c1`, -3.53%.
For `COC(=O)CSc1nc(C)c2ccc(OC)cc2n1` the value was -12.7%; for `COc1ccc(-c2cc(=O)c3c(O)cc(O[C@@H]4O[C@H](CO[C@@H]5O[C@@H](C)[C@H](O)[C@@H](O)[C@H]5O)[C@@H](O)[C@H](O)[C@H]4O)cc3o2)cc1O`, 2.46%; for `O=C(N/N=C/c1ccccn1)c1cccnc1`, -5.07%.
On to `O=C(OCCN1C(=O)c2ccccc2C1=O)[C@@H]1CC(O)CN1S(=O)(=O)c1ccccc1[N+](=O)[O-]` (stereo partly drawn), for which the inhibition was -2.79%.
With `COc1ccc(-c2n[nH]c(C)c2-c2ccccc2OC)c(O)c1`, the inhibition is 94.9% (active).
`CN(C(=O)c1cccc(NC(=O)Cc2ccc([N+](=O)[O-])cc2)c1)C1CCC1`: the inhibition is -1.83%.
For `O=S(=O)(c1ccc(Cl)cc1)c1nc(-c2ccco2)oc1N1CCCCC1` the value was 5.77%; for `COc1ccc(Cn2c(=S)[nH]c3cc(C(=O)NCCCN4CCOCC4)ccc3c2=O)cc1`, 7.86%; for `CSCC[C@H](NC(=O)N1CCn2c1nc1ccccc12)C(=O)NCc1ccc2c(c1)OCO2`, -4.75%.
Then `CCCCN(C(=O)CSCC(=O)Nc1ccc(OC)cc1)c1c(N)n(CCC)c(=O)[nH]c1=O`, with 2.82%; and `Cc1ccc(Oc2ccc(N)cc2)cc1`, with 98.9% (active); and `O=C(CCNC(=O)c1ccc(Cl)cc1)NC1CCCc2ccccc21` (stereo not drawn), with -6.93%.
As to `O=C(CC1SC(N2CCOCC2)=NC1=O)Nc1ccccc1F` (stereo not drawn), the inhibition was -2.71%.
For `Cc1cc(C(=O)Nc2nnc(C3CC3)s2)c(C)s1` the value was -0.2%.
